High-throughput results deposited in PubChem BioAssay by National Center for Advancing Translational Sciences (NCATS).
KB-3-1 tox – kills parental KB-3-1 adenocarcinoma cells; 400,000 compounds, 1.4% hits; Potency, µM (highest dose often 46.1 µM), hits mostly cytotoxic; KB-3-1 viability, CellTiter-Glo ATP luminescence, 72 h; note: % is set by controls: 0 for no effect and ±100 for the full control effect; nearly all actives have a fitted effect of over 60% in size
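Parental KB-3-1 viability, qHTS format: 72 h compound exposure, 37 °C; CellTiter-Glo; media-only wells and DMSO plates as controls; concentration-effect fits on corrected data.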
KB-V1 MDR tox – KB-V1 MDR subline cytotoxicity. KB-V1 MDR cells viability, CellTiter-Glo, 72 h. Potency, µM (highest dose often 46.1 µM), most hits filed as cytotoxic. 400,000 compounds, 3.4% hits; note: % is set by controls: 0 for no effect and ±100 for the full control effect; nearly all actives have a fitted effect of over 60% in size
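qHTS viability screen in drug-selected KB-V1 MDR cells: 72 h compound treatment at 37 degrees C, ATP luminescence end point.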
MCF10A rereplic – DNA re-replication induction in MCF 10a cells; MCF 10A DNA re-replication, Hoechst nuclear intensity, 48 h; Potency, µM (doses to about 46.1 µM), without a hit: at the top dose activity, positive = re-replication, actives largely listed as activators; 350,000 compounds, 2.9% hits; AID 624296; note: % of control where 0% means no effect; nearly all actives have a fitted effect of over 50% in size
SW480 rereplic – induces DNA re-replication in SW480 colon adenocarcinoma cells; Potency, µM (highest dose often 46.1 µM), for the others: top-dose re-replication activation, hits mostly activators; SW480 DNA re-replication, Hoechst DNA content imaging, 48 h; AID 624297; 340,000 compounds, 1.8% hits; note: % of control where 0% means no effect; nearly all actives have a fitted effect of over 55% in size
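SW480 cells exposed to compounds for 48 hr at 37 C, 5% CO2, then Hoechst-stained 40 min. Nuclear DNA content imaged by fluorescence scanning (405 nm excitation, 500-530 nm emission); re-replication scored as increased high-intensity nuclei.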
HT1080NT lethal – kills 2HG-producing HT-1080-NT fibrosarcoma cells; 360,000 compounds, 1.6% hits; HT-1080-NT fibrosarcoma viability, CellTiter-Glo ATP luminescence, 48 h; Potency, µM (highest dose often 46.1 µM), for the others: top-dose activity, negative = less viability, usual class: cytotoxic;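 note: NT is the 2HG producing partner of a matched IDH1 knockdown line; 0% = DMSO-treated cells and -100% = media-only wells without cells; nearly all actives have a fitted effect of over 55% in size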
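A 48-hour cytotoxicity screen used HT-1080-NT cells plated 2 hours before compound delivery. ATP-based CellTiter-Glo luminescence measured viability, normalized to DMSO and no-cell controls.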
HT1080 IDH1KD tx – HT-1080 IDH1 knockdown cell toxicity (counter line) | Potency, µM (series often up to 46.1 µM), without a hit: at the highest dose activity, negative = toxicity, usual class: cytotoxic | 360,000 compounds, 2% hits | AID 686971 | HT-1080 IDH1 knockdown viability, ATP luminescence, 48 h;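 note: 0% = DMSO wells and -100% = cell-free medium wells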
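% activity derives from luminescence (CellTiter-Glo), normalised to DMSO and no-cell wells. HT-1080-IDH1KD cells, 750/well, had 48 h compound exposure at 37 °C.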
* hit, by the source's call; [ ] = dose if it differs, or a comment. Shown are actives, neighbours in structure and some others; about 8% of the full set was active somewhere. Calls come from the whole dose curve; as a rule, active = well fitted curve in the direction sought with a large enough effect; inconclusive = small, poorly fitted or top-dose-only effect, or another doubt; inactive = no such curve, though single readings can be large; an effect the other way counts as inactive or inconclusive. Potency is the fitted concentration of half-maximal effect.

How did CNc1nc(SC)nc(N(C)C#N)n1 do in these assays?
KB-3-1 tox: inactive; KB-V1 MDR tox: inactive; MCF10A rereplic: 25%; SW480 rereplic: 13%; HT1080NT lethal: 0%; HT1080 IDH1KD tx: -2%

What do the screens show for `CCN1CCC(CN2CCNC2=S)CC1`?
KB-3-1 tox: inactive; KB-V1 MDR tox: inactive; MCF10A rereplic: -14%; SW480 rereplic: 16µM*; HT1080NT lethal: 13%; HT1080 IDH1KD tx: 14%

What do the screens show for `Cc1cnc(NC(=O)c2cc(S(=O)(=O)N(C)C)ccc2N2CCCC2)s1`?
KB-3-1 tox: 21µM*; KB-V1 MDR tox: inconclusive; MCF10A rereplic: 6.5µM*; SW480 rereplic: inconclusive; HT1080NT lethal: -23%; HT1080 IDH1KD tx: -29%

Results for Cc1ccc2oc(C(=O)NC3CCS(=O)(=O)C3)cc(=O)c2c1 (configuration not stated) ?
KB-3-1 tox: inactive; KB-V1 MDR tox: inconclusive; MCF10A rereplic: 1%; SW480 rereplic: 21µM*; HT1080NT lethal: 2%; HT1080 IDH1KD tx: 0%

What do the screens show for `CSc1ccc(Cn2c(C)c(C(=O)NCCC#N)sc2=O)cc1`?
KB-3-1 tox: inconclusive; KB-V1 MDR tox: 15µM*; HT1080NT lethal: -5%; HT1080 IDH1KD tx: inconclusive

What do the screens show for `NC(=O)C1CCCN(C(=O)c2ccc3nc(Cc4cccc(Cl)c4)oc3c2)C1` (configuration not stated)?
KB-3-1 tox: inactive; KB-V1 MDR tox: inactive; MCF10A rereplic: 20%; SW480 rereplic: -19%; HT1080NT lethal: 3%; HT1080 IDH1KD tx: 6%

Results for O=C(CSc1nc2nc(-c3cccs3)cc(C(F)(F)F)c2c(=O)[nH]1)Nc1ccc(F)c(F)c1 ?
KB-3-1 tox: 15µM*; KB-V1 MDR tox: inconclusive; MCF10A rereplic: 18µM*; SW480 rereplic: -31%; HT1080NT lethal: inconclusive; HT1080 IDH1KD tx: inconclusive

Results for Cc1cc(OC(C)C(=O)Nc2cccc(-c3nc4ccccc4o3)c2)cc(C)c1Cl (configuration not stated) ?
KB-3-1 tox: inactive; KB-V1 MDR tox: inconclusive

Results for Cc1ccc(N(C)S(=O)(=O)c2cccc(C(=O)Nc3ccc(N4CCOCC4)cc3)c2)cc1 ?
KB-3-1 tox: inconclusive; KB-V1 MDR tox: inconclusive; MCF10A rereplic: 18%; SW480 rereplic: 7%; HT1080NT lethal: -1%; HT1080 IDH1KD tx: -16%

How did CCc1nnc(NS(=O)(=O)c2ccc(N=Cc3c(C)[nH]n(-c4ccc(C)c(C)c4)c3=O)cc2)s1 do in these assays?
KB-3-1 tox: inconclusive; KB-V1 MDR tox: inconclusive; MCF10A rereplic: 12%; SW480 rereplic: -1%; HT1080NT lethal: inconclusive; HT1080 IDH1KD tx: 21µM*

How did C[C@@H]1[C@@H](Sc2ccccc2)CC(=O)O[C@@H]1c1ccc(-c2ccccc2)cc1 do in these assays?
KB-3-1 tox: inconclusive; KB-V1 MDR tox: inconclusive; MCF10A rereplic: 101%; SW480 rereplic: 28%; HT1080NT lethal: inconclusive; HT1080 IDH1KD tx: inconclusive

Results for CCCCCCCCCC[n+]1ccc(/C=C/c2c[nH]c3ccccc23)c2ccccc21 ?
KB-3-1 tox: 8.2µM*; KB-V1 MDR tox: inconclusive

What do the screens show for `O=C(Nc1cc(Cl)ccc1O)c1cc2n(n1)C(C(F)(F)F)CC(c1ccc3c(c1)OCO3)N2` (configuration not stated)?
KB-3-1 tox: inactive; KB-V1 MDR tox: inconclusive; MCF10A rereplic: 15%; SW480 rereplic: -1%; HT1080NT lethal: -23%; HT1080 IDH1KD tx: -13%[9.24 µM]

How did CN1CCN(C(=O)C23CCC(C)(c4nc5ccccc5nc42)C3(C)C)CC1 (configuration not stated) do in these assays?
KB-3-1 tox: inactive; KB-V1 MDR tox: inactive; MCF10A rereplic: 3%; SW480 rereplic: -13%; HT1080NT lethal: 6%; HT1080 IDH1KD tx: 8%

Results for COCc1cccc(-c2csc(C(NC(C)=O)c3ccc(F)c(F)c3)n2)c1 (configuration not stated) ?
KB-3-1 tox: inactive; KB-V1 MDR tox: inactive; HT1080NT lethal: 2%; HT1080 IDH1KD tx: 22%
